According to the OligoGym collection:

Target: CTLA4
Assay: pooled miR-30 sensor sort-seq; sequence = guide strand
Details: shRNA
Also: reference of the scale not given here.

| Sequence | sensor-assay potency score (higher = more potent) |
| --- | --- |
| TTAGCAATTACATAAATCTGGG | -0.222 |
| TTACATAAATCTGGGTTCCGTT | -0.355 |
| TTTCTTTAGCATTTTGCTCAAA | -0.998 |
| TTTCACATTCTGGCTCTGTTGG | -0.615 |
| TGGATCAATTACATAAATCTGG | -0.489 |
| TACATGAGCTCCACCTTGCAGA | -0.733 |
| TTTAGCAATTACATAAATCTGG | 0.216 |
| TTGCTTTTCACATTCTGGCTCT | 0.296 |
| TTGCTCAAAGAAACAGCTGTGA | -0.0499 |
| ATCAATTACATAAATCTGGGTT | -0.149 |

Target: CTNNAL1
Assay: as above
Details: shRNA

| Sequence | sensor-assay potency score (higher = more potent) |
| --- | --- |
| TCGACAGGTCTCAACAAGCTGC | -0.481 |
| TTCATTAAGACTGTGACTGATT | 0.0876 |
| TTGTAACTGAGACCCATCCGTT | -0.457 |
| TTATTTGTAACTGAGACCCATC | -0.547 |
| TTGAACACTGGAAGTAAGCTTT | 0.00936 |
| TTTCTTGATGTTATTATCTGTT | -0.648 |
| TTCATTTCCAAATTGACTGAAT | 0.0043 |
| TTGTTTTCTTGCTTTGAGCTTG | 0.085 |
| TTGTCTTCGTAATACACTTGTC | -0.611 |
| ATTTTGTCTATCTCCACTCAGA | -0.843 |
| TTCAGCAGCAGAAATTATCTGT | 0.229 |
| TAGTTGATGAATTAAATCCTGG | -0.667 |

Target: CTNNBIP1
Assay: as above
Details: shRNA

| Sequence | sensor-assay potency score (higher = more potent) |
| --- | --- |
| TCTGCTGAATGTACATCTCCTC | -0.574 |
| TGGCTGTCAGGTTTGATCCCAT | -0.741 |
| TTGATATCAGCAGAACACCTGC | -0.0972 |
| TCTCCTCCGGACTCTTCCCGGG | -0.954 |
| TTCTGCTGAATGTACATCTCCT | -0.0119 |
| CTGAATGTACATCTCCTCCGGA | -0.773 |
| ATCTCCTCCGGACTCTTCCCGG | -1.21 |
| TCGGACCTTCTGCTGAATGTAC | -1.3 |
| TGATCCCATCTTCCGCAGCATG | -1.86 |
| ATAGGTGCGCAGGAACTCCTCC | -0.215 |
| TGAATGTACATCTCCTCCGGAC | -0.75 |
| TTGACCACCCCTGCATAGGTGC | -1.01 |

Target: CTNNBL1
Assay: as above
Details: shRNA

| Sequence | sensor-assay potency score (higher = more potent) |
| --- | --- |
| TACTCCTTGATGATATGCCTGA | -0.148 |
| TGTATTATCGTGTCCGAGCAAG | -1.35 |
| TTTTTTTGTCATCATCCGCTTC | -0.298 |
| AAGCACATCGATTCCATCCAGC | -0.642 |
| TTGTCTGGAAACTTAATCCGCA | -0.219 |
